# In PubChem BioAssay AID1159506 (National Center for Advancing Translational Sciences (NCATS), 2015):
# Whole data set: some 59,000 sequences, median the read-out near -0.00055, cut for the lowest 2% near -2. The sample as a whole holds a higher share of the lowest values than the screen did.
# Test: Identification of proteins required for the processing of the EWS-FLI1 nascent transcript;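 also: robust z of luciferase light less the median z of siRNAs with the same seed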
# Settings: TC32 Ewing sarcoma NR0B1-luc vs CMV-luc (EWS-FLI1 target promoter against control promoter), 48 h; screened at 20 nM (by protocol)
# Description: Ewing sarcoma (ES) cells depend on the EWS-FLI1 fusion transcription factor for cell survival. Using an assay of EWS-FLI1 activity and genome-wide siRNA screening we have identified proteins required for the processing of the EWS-FLI1 nascent transcript. Parallel genome-wide siRNA-mediated RNAi screens were conducted in Ewing sarcoma TC32 cell lines expressing a luciferase (luc) reporter protein driven by either the promoter of the EWS-FLI1 target gene NR0B1 (TC32-NR0B1-luc) or the CMV promoter (TC32-CMV-luc). Luciferase activity was assessed 48 hours post siRNA-transfection.
# Twenty microl of serum-free media containing Lipofectamine RNAiMax (0.05 microl) was added to wells containing siRNA (0.8 pmol). Lipid and siRNA were allowed to complex for 45 min at ambient temperature before addition of 600 cells in RPMI-1640, 20% FBS to yield final transfection mixtures containing 20 nM siRNA in RPMI-1640, 10% FBS. Luciferase expression was measured using OneGlo (Promega, Madison, WI). The genome-wide screening campaign was conducted using Ambion's human genome library version 4.1 (Ambion, Austin TX). This library targets approximately 21000 human genes, three siRNAs per gene. Each siRNA is arrayed in an individual well of a 384-well plate. Parallel transfections were conducted in TC32-NR0B1-luc and TC32-CMV-luc cell lines and luciferase expression (OneGlo, Promega) was assayed 48 h later on a PerkinElmer Envision 2104 Multilabel plate reader (PerkinElmer, Waltham, MA). Qiagen's AllStars Negative control was incorporated on all screening plates for normalization (16 wells per plate). Qiagen, Germantown, MDsiGL4 was incorporated as a positive transfection control (16 wells per plate) on all plates. […] The raw luciferase data for the NR0B1- and CMV-luc screens were normalized and z-score-MAD transformed using standard methods (Chung et al., 2008). The miRNA-like seed sequence of every siRNA was determined and the median z-score for all siRNA sequences with the same seed sequence was calculated. This z-score was subtracted from the z-score associated with each siRNA with that seed sequence to generate a seed-adjusted z-score value (Z) that was used when the results for the three siRNAs corresponding to each gene were compared (Marine et al., 2012)
row,Sequence,seed-corrected z-score
1,UUUCCAAUAUUUGAAGGUG against IFNK,-0.532
2,UGACGGAUCAGUCUUAGCC against ATP5O,-0.31
3,AAAGUUGCAGUUGGUCUCC against ZACN,-3.49
4,UACUUUGCGACCAUUUAGG against PABPC3,-1.3
5,UAGAAAUCUACAAUCUUGU against NR2C2AP,-0.785
6,UCACGAACAUGUUGCAAGG against KRIT1,-0.0242
7,UGUAGCAUGACCGUCUUCC against LINC00239,-0.84
8,UGAUCUAUGAGUACGUCCG against SBNO1,-0.107
9,AAGUCGAUCCAUAACAAUC against AK9,0.17
10,AUAGUAAAACCAAUUACCC against OR2J2,-2.15
11,UAUGAGUCCACAAUUGAUC against TMEM19,-11
12,UCCUGCUUCAUAUCUUCUG against C19orf66,-3.54
13,UUAGGUCUCUGAAGUUUUC against NUTM2A-AS1,-0.188
14,UCUGGUGAACGACUCUUGC against MGMT,0.137
15,UACGAGUCACGGGAAAUAC against TAF5,0.238
16,UAGGGUUGGACUUUUUGUC against CYB5R3,0.597
17,UCUCUUGCUUGGAGGAAGC against ZNF174,0.443
18,UCAGGUAUCUGAGAAUCUC against APOBEC3B,-0.83
19,UUCCCGUGAACCGUUGAUC against PNLIPRP3,0.389
20,UCCAGAAGCUGGAUGGUCC against GALE,-0.197
21,UUCCAUAAAGAGUUCUGCC against ZNF280C,0.576
22,UUGGAAUCAGUCAUGCUCA against SFTPD,0.0218
23,AAGCGGAAAAUCUUGAUGC against SLC26A2,0.168

row,Sequence,seed-corrected z-score
1,UCCACGUCAAAUUUAUCCC against SPAG1,0.232
2,AGAGAUACAAGGUUUGAUC against ARG2,-0.0393
3,UGAACGUCCCGUCUGAGUG against SCT,-0.424
4,UCACAAACCACGUUACACG against PABPC3,-0.495
5,UUAUGUGAACCAUCGCAGG against CISD2,0.515
6,UGUCUGAUUCAUUAUGAGC against CCDC74A,-0.71
7,UAUAGUAAUCAGCUAGUGG against MED6,-3.7
8,AGUCAUUUAAACUUGAUCC against TMSB4X,0.898
9,UUUCCUGCACCCAUAAGUC against C11orf58,-0.0639
10,UACGUUAAAAGGCAGGACA against CDKN2A,-0.998
11,AACAUAAGAGAGACAAUGC against SYVN1,0.102
12,AAAUCAGUGGGAAAGAUCC against DENND3,1.04
13,UACCGAUUGUGAAUGAACC against NHS,-17
14,UGUGGGAAAGCAGGUAUCU against ZNF815P,-1.11
15,AAAGUCACGUUUUCCGCGC against RGS14,0.981
16,UUUUAUUCUUUCGCUUUUU against MEAF6,-1.39
17,UUUUCGAGGACAUUGACUG against FMN1,0.159
18,AUCCAGUUCACGUAGGCAG against TPSG1,-2.87
19,UGUUAUAGAAUGACGCACC against DNAH11,-0.639
20,UCAGUUUACCUGAGAAGCC against C22orf39,-0.529
21,UUCUUUCAAAUUUCGGUUG against SOX13,0.262
22,AUAGGUCUGACUCAGCUGC against CCDC155,-2.23
23,ACCAGUAUAACCCAGAGUC against FCGR1A,0.036

row,Sequence,seed-corrected z-score
1,UUCAUCAAAUUGGACAUCU against ATP6V1E1,-0.95
2,UGAACCACCAGGGUAUACG against CDH1,1.03
3,UCUAUAUCUCCGUAAUUCC against TRRAP,-2.5
4,UUUGUUGGGUCUAAGAUUG against RAB23,-0.849
5,UGUAGUAGAACUUCCUGGG against HS6ST1,-1.42
6,AAUGGUUUCACCGGCAGCG against IFRD2,-2.09
7,AUGGUGAUCAUGGGACUGC against BEST1,-3.4
8,UGUAUUAUCGUGUCCGAGC against CTNNBL1,-0.748
9,AACAUCUCCAAUGAUAGGG against NR0B2,-2.16
10,UAUGCUUUCAAAAGAGUCC against ETS1,-1.16
11,UUUGUUAGGAGCUUGUAGG against C1GALT1C1,1.55
12,UUUGGGAAAGUAGCUAUCA against LINC01124,-2.24
13,UACUGAGGACCUUUCGUUC against SPATA21,-0.926
14,UUGGGCAUAUGUUUGCUGC against TACO1,0.306
15,UGGGCUUGUAGAAGUGUCU against DGAT1,-0.22
16,UGCCUGUAAAGCCGUCUCC against LINC00705,-0.731
17,UGCGUUUUCAGCUGGUUAC against MYNN,-3.83
18,AAAUCAUAAACCAUCUUUG against OR2L2,1.05
19,UACGAUGUCACCUAUAUUG against CSMD2,-0.00124
20,ACUCUUUUUAAGGUGCUUC against DTX1,-3.91
21,UCACGAACUGGACUUUACC against GRM7,-0.806
22,UUAUUUAUUGCCGCUCAGG against SFTA2,-2.64
23,UUAGGUGCGCGGCUAACUG against COL9A3,-2.65

row,Sequence,seed-corrected z-score
1,UUCCUUAGCAGGUAUCGCG against PDZD7,0.373
2,UCCCGGGACAGCAUGUAGU against USP17L9P,0.146
3,UAGAGGCUCAUCAUAGAUG against GPATCH3,-0.0793
4,UUGACAUUUACUUCAGUUU against TRABD,0.607
5,UUUAUCCUCAAAACUCUCC against C6orf10,0.952
6,UAGGCAAACAUGCACCUGG against POLG,-0.765
7,UUUCUGACCACGUCUAGCA against PEX11B,0.368
8,UAAAUAAUAUUGCACAUAC against FAM228A,0.618
9,UCAAUUAUUCCUCUCCGUC against HEY1,-0.248
10,UCAUCUAAAAUCUCGGUAG against POLE,-2.51
11,AUGGAUCCAAUUUGAGUUU against NR2F2-AS1,1.74
12,UCUCUCAUCAAUAUGCUCU against MTHFD2,0.352
13,UCUCGGUCGAUGAAGUACC against KCTD7,-3.05
14,UUCCUUGGAGCUGGGAUCU against PSORS1C1,-1.32
15,UGGUGAUUCAGAUAGCUGG against ARHGAP11A,-0.84
16,AAUCUCACAACAGUUAUGG against MTMR8,0.0648
17,AAUCUUCACAUCAUUCUGG against TMEM70,-0.646
18,AAUCGUACACUCUCCGUAG against CHST2,-1.01
19,UAGGUAAGGACGGAAACGC against ZPBP2,0.591
20,UCCGGUCAAACUUAGUGCC against AQR,-3.37
21,AUAGGUGUUGAUACGAGCC against SATB1,-0.199
22,UUGGUUUAAAGUUAAGUUG against C5orf63,-2.45
23,UCAGCUGAUUCAUUAGAGG against TRIM44,-0.356

row,Sequence,seed-corrected z-score
1,AUCGAAAUAAGUCAGAUAG against NAA25,0.893
2,UUUCUAGCUAAGGUCAAAC against SHOC2,-0.857
3,UAUCUUUCCUGGUAUGUCA against LPCAT3,-0.533
4,UCAAUUACACCCUCAUUUG against SRSF6,-2.18
5,AUCGUGCUCGCUUGGAUCC against LOC729083,-0.203
6,UAUUGUCAAAUGAAGGUGG against TREML1,0.93
7,UUUCUUUUCGGCUCUAGGG against NKX2-5,-1.12
8,UAGCGGGUCUCAUCAAAGC against HGFAC,1.53
9,UCAGGGCAUAGAUAAGUGG against OR10W1,-2.86
10,UCUGUGUCCACAGAGCCGU against GPR78,-2.26
11,AUACUGCCGAUAUAUCAGC against AP4S1,-0.442
12,UGACGAAAUAGUAGAAGUG against MOB3A,-0.387
13,UAAGCACGAACAGUUAUAG against USP47,0.264
14,UCUGAAACAAUCCUCACUC against LINC00598,-0.139
15,UUUUCUAAUAUGCUAACUG against BMP8A,-0.422
16,UCUACAAGUAAUGAAGGCC against ZFP62,0.853
17,ACCGUUACAUAUUCUAUCC against SUPT6H,-4.84
18,UAGGAGAUAGCGAUGACCA against NPBWR1,0.302
19,UAUUAUUAAAGUGAGAUGG against SNCA,0.375
20,AUCUCAUAAAAGAUCAUCC against NUTM1,-0.0209
21,AAUGUGAUCAAAAAUAGCC against NAT2,0.2
22,AUUGGAGCAAGACUUUUAG against BDKRB1,-0.291
23,AUAGCAGUCAACAUCGUAG against TMED3,-2.8

row,Sequence,seed-corrected z-score
1,UAUUAUUGUCUGGAACAUC against C12orf57,0.301
2,AAAGGAGUCAGAUUCAUGC against GPATCH2L,0.347
3,AUGCAAGUAACUGAGAUCG against CLEC14A,-1.2
4,UACGUAGUCGUCAUCAUCU against FAM83G,-0.453
5,AAUGGUCUUGUGAAUGGUC against LSM12,-2.08
6,UGACGUAUAUCAAUGCUCC against RRAGC,-0.322
7,UUAGUUGAGGGUGAUCCCG against MXRA5,0.422
8,UAAGGCUCCAGCAUAACAG against MIR924HG,0.428
9,UUAGUAUUUGGUAUUCAGA against FCGR1A,-0.211
10,AUCGGCAUUAAGAAUGUAG against EIF3L,-0.237
11,UGAAUAUCAAGUUAGAUCC against OR5AK2,0.308
12,UUUUCGAUUAAACCUUUUC against C17orf58,-0.0867
13,UAAUAUAUUGUCCAUUUAC against OSTC,0.401
14,UUAGUGUGAAUAGUGAUUU against PODXL,0.827
15,UAAGAUGAGAGAGUGUCCA against TAS2R1,0.755
16,UUUUCAUAGAGGAUGAUCU against CRYBB2,1.03
17,UCUGCUUCACCAGUUACUC against HNRNPH1,-2.08
18,UGACGUACAGCAUUGACAG against PHLPP2,0.366
